Data on 27 molecules can be found in PubChem BioAssay.

The experiment is described as follows: binders from COS7 lysate, DM2A8 probe, primary screen, torsin A project, cell lysate, small-molecule microarray, fluorescence 635/667 (AID 1065). As to conditions: higher = more signal, COS7 lysate expressing mutant human TOR1A.
As to `O=C1O[C@H](c2ccccc2)[C@H](c2ccccc2)N2[C@H]1[C@@H](C(=O)Nc1nc3ccccc3s1)[C@]1(C(=O)Nc3ccc(C#CCCO)cc31)[C@H]2c1ccc(OCCO)cc1`, the composite z-score came to 0.135.
For the molecule `O=C1OCCC/C=C\[C@H]2OC34C=CCN(Cc5ccccc5)C(=O)[C@H]3N(CCCCCCO)C(=O)[C@@H]4C12` (some centres not stated), the composite z-score turned out to be 1.37.
The molecule `C=CC[C@]1(C(=O)N2CCCCC2)N=C(c2ccc(OCCCO)cc2)O[C@H]1c1ccccc1` returned a composite z-score of 0.785.
Take `COc1ccc(C(=O)O[C@H]2CC[C@]3(C)C4=C(CCC3C2(C)C)[C@]2(C)CC[C@H]([C@H](C)CCCC(C)C)[C@@]2(C)CC4)cc1` (some centres not stated): the composite z-score is 0.191.
In the case of `C[C@]1(C(=O)NC2CC2)c2ccccc2C(=O)N(Cc2cc(C(F)(F)F)cc(C(F)(F)F)c2)[C@H]1c1ccc(CO)cc1` it was 0.14.
As to `NCCCCCNC(=O)[C@@H]1C[C@@H]2C(=O)NCC(=O)N2[C@@H]1c1ccc(O)cc1`, the composite z-score is 0.304.
`[N-]=[N+]=Nc1ccccc1C[C@@]1(C(=O)NCCN2CCOCC2)N=C(c2ccc(OCCCO)cc2)O[C@@H]1c1ccccc1` returned a composite z-score of 0.205.
The molecule `Cc1ccc(S[C@]2(C(=O)NC3CC3)CC(=O)N(C3Cc4ccccc4C3)[C@@H]2c2ccc(CO)cc2)cc1` registered a composite z-score of -0.233.
With `C=C(/C(=C/C[C@@H](OC(C)=O)c1ccc(OCCO)cc1)c1cnc2ccccc2c1)C(C)C`, the composite z-score is 0.769.
`CC1(C)[C@@H]2CC(C(O)C3C=CC4C(=O)N(c5ccccc5)C(=O)C4N3Nc3ccccc3)=C[C@H]1C2` (some centres not stated): the composite z-score was -0.6.
Regarding `COC(=O)[C@@]1(Cc2ccc(F)cc2)[C@H]2c3cc(C(=O)N4CCCC4)n(Cc4cc(C)n(C)n4)c3C[C@H]2CN1C(=O)c1ccccc1`, the composite z-score came to 0.276.
For `CC1CC/C=C\[C@H]2OC34C=CCN(c5ccc(Cl)cc5)C(=O)[C@H]3N(CCO)C(=O)[C@]4(C)C2C(=O)O1` (some centres not stated) the value was 0.0741; for `O=C1O[C@H](c2ccccc2)[C@H](c2ccccc2)N2[C@H]1[C@@H](C(=O)O)[C@]1(C(=O)Nc3ccc(C#CCCO)cc31)[C@H]2c1ccc(O)cc1`, 0.502.
Molecule `COc1cc2c(cc1O)C=[N+](Cc1cccc(OC(F)(F)F)c1)CC2` yielded a composite z-score of 0.137.
On to `COC(=O)c1c(CC[C@@H](CO)NC(=O)N[C@H](Cn2cc(Cc3ccccc3)nn2)C(C)C)oc(C(C)=O)c1C(=O)OC`, for which the composite z-score worked out at 0.128.
Molecule `O=C1O[C@H](c2ccccc2)[C@H](c2ccccc2)N2[C@H]1[C@@H](C(=O)N1CCN(c3ncccn3)CC1)[C@]1(C(=O)Nc3ccc(C#CC4=CCCCC4)cc31)[C@H]2c1ccc(O)cc1` showed a composite z-score of 0.542.
For `CN(C)CCCNC(=O)[C@@]1(c2ccc([N+](=O)[O-])cc2)CC(=O)N(C2CCCCC2)[C@@H]1c1ccc(CO)cc1` the value was 0.595; for `COc1ccc(C#Cc2ccc3c(c2)[C@]2(C(=O)N3)[C@H](c3ccccc3OCCO)N3[C@H](c4ccccc4)[C@H](c4ccccc4)OC(=O)[C@H]3[C@@H]2C(=O)O)cc1`, 0.424.
The molecule `COc1ccc([C@H]2OC[C@@H]3CC4(CC=CC4)C(=O)N32)cc1` gave a composite z-score of -0.407.
For `COc1ccc(C(O)C2C=CC3C(=O)NC(=O)C3N2Nc2ccccn2)c2ccccc12` (configuration not stated) the value was 0.184.
`Cc1ccc(S[C@]2(C(=O)NC(C)C)CC(=O)N(Cc3ccccc3Cl)[C@@H]2c2ccc(CO)cc2I)cc1`: the composite z-score is -0.756.
In turn, `C=CCOC(=O)[C@@H]1[C@H]2C(=O)O[C@H](c3ccccc3)[C@H](c3ccccc3)N2[C@H](c2ccc(OCCOC(=O)[C@@H]3C[C@@H]4C(=O)N5CCC[C@H]5C(=O)N4[C@@H]3c3ccc(O)cc3)cc2)[C@@]12C(=O)Nc1ccc(I)cc12` yielded a composite z-score of -0.0315.
For the molecule `CCN(CC)c1ccc(N2CC=CC34O[C@@H]5/C=C\CCCOC(=O)C5[C@H]3C(=O)N(CCO)[C@@H]4C2=O)cc1` (some centres not stated), the composite z-score is -0.542.
`C=CCNC(=O)[C@@H]1[C@H]2C(=O)O[C@H](c3ccccc3)[C@H](c3ccccc3)N2[C@H](c2ccc(OCCO)cc2)[C@@]12C(=O)Nc1ccc(C#CCCO)cc12` had a composite z-score of 0.727.
In turn, `COC(=O)C(CC#Cc1ccc2c(c1)[C@]1(C(=O)N2)[C@H](c2ccc(O)cc2)N2[C@H](c3ccccc3)[C@H](c3ccccc3)OC(=O)[C@H]2[C@@H]1C(=O)Nc1nc2ccccc2s1)C(=O)OC` had a composite z-score of 0.372.
Molecule `CCOC(=O)C[C@H]1[C@H](OC(=O)c2cc3ccccc3oc2=O)[C@@H](NC(=O)C2CCCCC2)c2cc(OCCCO)ccc2N1C(=O)c1ccccc1` showed a composite z-score of 0.0071.
In turn, `C=CC[C@@]1(C(N)=O)N=C(c2ccc(OCCCO)cc2)O[C@@H]1c1ccccc1CN=[N+]=[N-]` yielded a composite z-score of -0.41.
